# This excerpt belongs to a sample that is enriched for the strongest signals.
# B1: CPA (Cicer arietinum) (protein)
# chain: MAFSYLNLVLVTLTTLFFLQTTKVKSQKSVSFHITNFTISRPSITLQGTAEFLPNVLLLNDIEHPVFVVGRALYSKPITLWNNKTGKVASFVTSFTFDVQDLKKTVPGHGLVFFLAPSGSEIPFSSDGGNLGVVDGKNAFNRFVGVEFDNFVNSWDPKYSHVGINVNSLISTKTVKWNRVSGELVKVSIVYDSVSTTLTVIVTYKNGQISILSQLVDLKAVLPDTVNIGFSASTTLVSPRQLHNIHSWSFTSTFET
# Tests used:
# Assay in all cases: glycan array binding signal (z-score within array); higher = stronger binding
# Conditions in all cases: glycan notation: IUPAC condensed, linker removed
# Fuc(a1-2)Gal(b1-3)GalNAc = target: Fuc(a1-2)Gal(b1-3)GalNAc
# In short: (§1)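 Arrays were curated from the Consortium for Functional Glycomics database, 3228 in total, and kept only where the protein sequence was available. Binding is expressed as a within-array Z-score. This score was averaged across arrays of the same protein sequence at different concentrations or buffers and across linkers, and negative values can be read as non-binding.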
# [1] = target: Fuc(a1-2)Gal(b1-3)GlcNAc(b1-2)Man(a1-3)[Fuc(a1-2)Gal(b1-3)GlcNAc(b1-2)Man(a1-6)]Man(b1-4)GlcNAc(b1-4)GlcNAc
# In short: as §1
# [2] = target: Fuc(a1-2)Gal(b1-3)[Fuc(a1-4)]GlcNAc(b1-3)[Gal(b1-4)GlcNAc(b1-6)]Gal(b1-4)Glc
# In short: as §1
# [3] = target: Fuc(a1-2)Gal(b1-4)GlcNAc(b1-2)Man(a1-3)[Fuc(a1-2)Gal(b1-4)GlcNAc(b1-2)Man(a1-6)]Man(b1-4)GlcNAc(b1-4)[Fuc(a1-6)]GlcNAc
# In short: as §1
# [4] = target: Fuc(a1-2)Gal(b1-4)GlcNAc(b1-3)Gal(b1-4)GlcNAc(b1-2)Man(a1-3)[Fuc(a1-2)Gal(b1-4)GlcNAc(b1-3)Gal(b1-4)GlcNAc(b1-2)Man(a1-6)]Man(b1-4)GlcNAc(b1-4)GlcNAc
# In short: as §1
# [5] = target: Fuc(a1-2)Gal(b1-4)[Fuc(a1-3)]GlcNAc(b1-3)Gal(b1-4)[Fuc(a1-3)]GlcNAc
# In short: as §1
# [6] = target: Fuc(a1-2)[Gal(a1-3)]Gal(b1-3)GlcNAc(b1-2)Man(a1-3)[Fuc(a1-2)[Gal(a1-3)]Gal(b1-3)GlcNAc(b1-2)Man(a1-6)]Man(b1-4)GlcNAc(b1-4)[Fuc(a1-6)]GlcNAc
# In short: as §1
# [7] = target: Fuc(a1-2)[Gal(a1-3)]Gal(b1-4)GlcNAc(b1-2)Man(a1-3)[Fuc(a1-2)[Gal(a1-3)]Gal(b1-4)GlcNAc(b1-2)Man(a1-6)]Man(b1-4)GlcNAc(b1-4)GlcNAc
# In short: as §1
# [8] = target: Fuc(a1-2)[GalNAc(a1-3)]Gal(b1-3)GlcNAc(b1-3)GalNAc
# In short: as §1
# [9] = target: Fuc(a1-2)[GalNAc(a1-3)]Gal(b1-4)GlcNAc(b1-2)Man(a1-3)[Fuc(a1-2)[GalNAc(a1-3)]Gal(b1-4)GlcNAc(b1-2)Man(a1-6)]Man(b1-4)GlcNAc(b1-4)[Fuc(a1-6)]GlcNAc
# In short: as §1
# [10] = target: Fuc(a1-2)[GalNAc(a1-4)]Gal(b1-4)GlcNAc
# In short: as §1
# Fuc(a1-3)GlcNAc = target: Fuc(a1-3)GlcNAc
# In short: as §1
# Gal(a1-2)Gal = target: Gal(a1-2)Gal
# In short: as §1
# Gal(a1-3)Gal(b1-3)GlcNAc = target: Gal(a1-3)Gal(b1-3)GlcNAc
# In short: as §1
# [11] = target: Gal(a1-3)Gal(b1-3)GlcNAc(b1-2)Man
# In short: as §1
# [12] = target: Gal(a1-3)Gal(b1-3)GlcNAc(b1-6)GalNAc
# In short: as §1
# Gal(a1-3)Gal(b1-4)Glc = target: Gal(a1-3)Gal(b1-4)Glc
# In short: as §1
# [13] = target: Gal(a1-3)Gal(b1-4)GlcNAc(b1-6)GalNAc
# In short: as §1
# Gal(a1-3)GalNAc = target: Gal(a1-3)GalNAc
# In short: as §1
# [14] = target: Gal(b1-3)GalNAc(a1-3)[Fuc(a1-2)]Gal(b1-4)Glc
# In short: as §1
# [15] = target: Gal(b1-3)GlcNAc(b1-3)Gal(b1-4)GlcNAc(b1-3)Gal(b1-4)GlcNAc(b1-2)[Gal(b1-3)GlcNAc(b1-3)Gal(b1-4)GlcNAc(b1-3)Gal(b1-4)GlcNAc(b1-6)]Man(a1-6)[Gal(b1-3)GlcNAc(b1-3)Gal(b1-4)GlcNAc(b1-3)Gal(b1-4)GlcNAc(b1-2)Man(a1-3)]Man(b1-4)GlcNAc(b1-4)[Fuc(a1-6)]GlcNAc
# In short: as §1
# [16] = target: Gal(b1-4)GalNAc(a1-3)[Fuc(a1-2)]Gal(b1-4)GlcNAc
# In short: as §1
# [17] = target: Gal(b1-4)GlcNAc(b1-2)Man(a1-6)[Man(a1-3)]Man(b1-4)GlcNAc(b1-4)GlcNAc
# In short: as §1
# [18] = target: Gal(b1-4)GlcNAc(b1-3)Gal(b1-4)GlcNAc(b1-3)Gal(b1-4)GlcNAc(b1-2)Man(a1-3)[Gal(b1-4)GlcNAc(b1-3)Gal(b1-4)GlcNAc(b1-3)Gal(b1-4)GlcNAc(b1-2)Man(a1-6)]Man(b1-4)GlcNAc(b1-4)GlcNAc
# In short: as §1
# [19] = target: Gal(b1-4)GlcNAc(b1-3)Gal(b1-4)GlcNAc(b1-3)Gal(b1-4)GlcNAc(b1-3)Gal(b1-4)GlcNAc(b1-2)Man(a1-3)[Gal(b1-4)GlcNAc(b1-3)Gal(b1-4)GlcNAc(b1-3)Gal(b1-4)GlcNAc(b1-3)Gal(b1-4)GlcNAc(b1-2)Man(a1-6)]Man(b1-4)GlcNAc(b1-4)[Fuc(a1-6)]GlcNAc
# In short: as §1
# [20] = target: Gal(b1-4)GlcNAc(b1-3)Gal(b1-4)GlcNAc(b1-3)Gal(b1-4)GlcNAc(b1-3)Gal(b1-4)GlcNAc(b1-3)Gal(b1-4)GlcNAc(b1-3)Gal(b1-4)GlcNAc(b1-2)Man(a1-3)[Gal(b1-4)GlcNAc(b1-3)Gal(b1-4)GlcNAc(b1-3)Gal(b1-4)GlcNAc(b1-3)Gal(b1-4)GlcNAc(b1-3)Gal(b1-4)GlcNAc(b1-3)Gal(b1-4)GlcNAc(b1-2)Man(a1-6)]Man(b1-4)GlcNAc(b1-4)GlcNAc
# In short: as §1
# [21] = target: Gal(b1-4)GlcNAc(b1-3)Gal(b1-4)GlcNAc(b1-3)GalNAc
# In short: as §1
# [22] = target: Gal(b1-4)GlcNAc(b1-3)GalNAc
# In short: as §1
# [23] = target: Gal(b1-4)GlcNAc(b1-6)[Gal(b1-4)GlcNAc(b1-3)]GalNAc
# In short: as §1
binder,measurement,setting,value
B1,glycan array binding signal (z-score),Fuc(a1-2)Gal(b1-3)GalNAc,-0.424
same,glycan array binding signal (z-score),[1],3.79
same,glycan array binding signal (z-score),[2],-0.072
same,glycan array binding signal (z-score),[3],0.297
same,glycan array binding signal (z-score),[4],0.012
same,glycan array binding signal (z-score),[5],-0.681
same,glycan array binding signal (z-score),[6],-0.184
same,glycan array binding signal (z-score),[7],0.562
same,glycan array binding signal (z-score),[8],3.66
same,glycan array binding signal (z-score),[9],0.023
same,glycan array binding signal (z-score),[10],1.3
same,glycan array binding signal (z-score),Fuc(a1-3)GlcNAc,-0.573
same,glycan array binding signal (z-score),Gal(a1-2)Gal,-0.045
same,glycan array binding signal (z-score),Gal(a1-3)Gal(b1-3)GlcNAc,0.134
same,glycan array binding signal (z-score),[11],-0.562
same,glycan array binding signal (z-score),[12],-0.42
same,glycan array binding signal (z-score),Gal(a1-3)Gal(b1-4)Glc,0.092
same,glycan array binding signal (z-score),[13],-0.23
same,glycan array binding signal (z-score),Gal(a1-3)GalNAc,-0.121
same,glycan array binding signal (z-score),[14],-0.568
same,glycan array binding signal (z-score),[15],3.59
same,glycan array binding signal (z-score),[16],-0.399
same,glycan array binding signal (z-score),[17],-0.041
same,glycan array binding signal (z-score),[18],4.32
same,glycan array binding signal (z-score),[19],0.005
same,glycan array binding signal (z-score),[20],3.7
same,glycan array binding signal (z-score),[21],3.36
same,glycan array binding signal (z-score),[22],-0.24
same,glycan array binding signal (z-score),[23],3.6

# From the supplement of paper PMC8728848
